Assay [1] in a line: qHTS assay for small molecules that induce genotoxicity in human embryonic kidney cells expressing luciferase-tagged ATAD5 - cell viability (AID 651634; calls by dose curve; also: nearly all actives have a fitted effect of over 25% in size; also: potency is read from the fitted curve at half-maximal effect). Summed up:
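HEK293T cells expressing luciferase-tagged ATAD5 were exposed to compound or DMSO for 15.5 hr at 37C, 5% CO2. Viability was then read as live-cell protease activity by CellTiter-Fluor fluorescence after 30 min at 37C.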

A short description of assay [2]: qHTS assay for small molecule disruptors of the mitochondrial membrane potential - cell viability (AID 720634; calls by dose curve;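 also: human HepG2 liver cancer cells; series mostly up to about 83 µM; % is scaled to controls: 0 for no effect and ±100 for the full control effect; nearly all actives have a fitted effect of over 20% in size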). The gist of the method: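 HepG2 cells seeded overnight at 37 C, then exposed to compound or DMSO for 1 hr at 37 C, 5% CO2. m-MPI dye added, then CellTiter-Glo for 30 min at room temperature; viability read as ATP luminescence.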
A short description of assay [3]: qHTS assay to test for compound auto fluorescence at 535 nm (green) in HepG2 cells (AID 720675). Also: % is scaled to controls: 0 for no effect and ±100 for the full control effect.
Assay [4] is described as follows: qHTS assay to test for compound auto fluorescence at 460 nm (blue) in HEK293 cells (AID 720678). Also: % is scaled to controls: 0 for no effect and ±100 for the full control effect. Summed up:
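Blue read-out at excitation 405 nm and emission 460 nm follows overnight compound exposure of HEK293 cells at 37C in 5% CO2. Activity is given as auto fluorescence equivalency to triamterene.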

The nature of assay [5]: qHTS assay to test for compound auto fluorescence at 590 nm (red) in HEK293 cells (AID 720679). Also: % is scaled to controls: 0 for no effect and ±100 for the full control effect. The gist of the method: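 Red channel, Ex/Em 540/590nm; signal expressed as equivalency to Rose Bengal sodium. HEK293, 2,000 cells/well, 10% dialyzed FBS; 23 nL compound pinned after 4-5 hr attachment; overnight 37C/5% CO2 before reading.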
Assay [6] in a line: qHTS assay to test for compound auto fluorescence at 535 nm (green) in HEK293 cells (AID 720680). Also: % is scaled to controls: 0 for no effect and ±100 for the full control effect.
The nature of assay [7]: qHTS assay to test for compound auto fluorescence at 460 nm (blue) in HEK293 cell free culture (AID 720681). Also: % is scaled to controls: 0 for no effect and ±100 for the full control effect. Summed up: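 Test compounds were pinned into cell-free culture medium (DMEM with 10% FBS) and fluorescence was read directly at Ex/Em 405/460 nm. Signals were expressed as fluorescence equivalents of triamterene, with DMSO vehicle as control.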
Assay [8] is described as follows: qHTS assay to test for compound auto fluorescence at 535 nm (green) in HEK293 cell free culture (AID 720682). Also: % is scaled to controls: 0 for no effect and ±100 for the full control effect. The gist of the method: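 Cell-free medium (DMEM, 10% FBS) receives compound or DMSO by pintool. Plate read directly at Ex 485/Em 535 nm. Signal converted to fluorescein equivalency.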
Assay [9] is described as follows: qHTS assay to test for compound auto fluorescence at 590 nm (red) in HEK293 cell free culture (AID 720683). Also: % is scaled to controls: 0 for no effect and ±100 for the full control effect. Summed up: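 Tox21 10K library compounds were pinned into cell-free DMEM with 10% FBS and fluorescence was read at excitation 540 nm. Activity is expressed as Rose Bengal sodium equivalency.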
A short description of assay [10]: qHTS assay to test for compound auto fluorescence at 590 nm (red) in HepG2 cell free culture (AID 720684). Also: % is scaled to controls: 0 for no effect and ±100 for the full control effect. The gist of the method: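 Measured in medium alone (MEM containing 10% FBS) following pintool addition of compound; emission at 590 nm with 540 nm excitation, referenced to Rose Bengal sodium.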
A short description of assay [11]: qHTS assay to test for compound auto fluorescence at 460 nm (blue) in HepG2 cell free culture (AID 720685). Also: % is scaled to controls: 0 for no effect and ±100 for the full control effect. Summed up:
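Compound (23 nL) or DMSO pinned into cell-free MEM with 10% FBS; blue fluorescence read at 405/460 nm excitation/emission, expressed as auto-fluorescence equivalency to triamterene.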

A short description of assay [12]: qHTS assay to test for compound auto fluorescence at 535 nm (green) in HepG2 cell free culture (AID 720686). Also: % is scaled to controls: 0 for no effect and ±100 for the full control effect.
Assay [13] is described as follows: qHTS assay to test for compound auto fluorescence at 460 nm (blue) in HepG2 cells (AID 720687). Also: % is scaled to controls: 0 for no effect and ±100 for the full control effect. The gist of the method:
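Cells (2,000/well in MEM with 10% FBS) attached overnight at 37 C, then were exposed to compound or DMSO for 1 hr at 37 C, 5% CO2. Fluorescence read at Ex/Em 405/460 nm, expressed as triamterene-equivalent signal.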

Assay [14] in a line: qHTS assay for small molecules that induce genotoxicity in human embryonic kidney cells expressing luciferase-tagged ATAD5 (AID 651632). Also: % is scaled to controls: 0 for no effect and ±100 for the full control effect; nearly all actives have a fitted effect of over 15% in size. Summed up: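 HEK293T cells carrying a luciferase reporter tagged to ATAD5 were exposed to compound or DMSO vehicle for 16 hr at 37C, 5% CO2. Amplite was added, and after 30 min at room temperature luciferase activity was read as a marker of ATAD5 induction.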

Assay [15] is described as follows: qHTS assay to test for compound auto fluorescence at 590 nm (red) in HepG2 cells (AID 720674). Also: % is scaled to controls: 0 for no effect and ±100 for the full control effect. The gist of the method: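 Intrinsic compound fluorescence in the red window (Ex/Em 540/590 nm) is measured in attached HepG2 cells exposed for 1 hr, DMSO vehicle as baseline, benchmarked to Rose Bengal sodium.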
Assay [16] in a line: qHTS assay for small molecule agonists of the p53 signaling pathway - cell viability (AID 651633; calls by dose curve; also: nearly all actives have a fitted effect of over 30% in size; also: potency is read from the fitted curve at half-maximal effect). The gist of the method: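 p53RE-bla cells, seeded at 4,000 per well and rested 5 h at 37 C/5% CO2, received compounds in DMSO for 16 h at 37 C. CellTiter-Glo was then added, and luminescence was read after 30 min at room temperature to gauge cytotoxicity.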
In assay [17] the target is Glucocorticoid receptor (Homo sapiens) (UniProt P04150). Briefly: qHTS assay to identify small molecule agonists of the glucocorticoid receptor (GR) signaling pathway (AID 720691; active = well fitted activation curve with a large enough effect in the signal ratio in the repeat runs, not every such curve was filed as active; inconclusive = weak or mixed curves, or effect the other way; inactive = no such curve, though single readings can be large or run the other way; the % refers to the signal ratio; also: potency is read from the fitted curve at half-maximal effect). The gist of the method: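 GR-bla HeLa cells (beta-lactamase reporter under glucocorticoid response element) were plated 4 h at 37 C/5% CO2, given compounds in DMSO, and incubated 18 h at 37 C. LiveBLAzer B/G FRET substrate was added for 2 h at room temperature, then fluorescence intensity read.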
Sequence of Glucocorticoid receptor (Homo sapiens) (P04150 whole entry, looked up): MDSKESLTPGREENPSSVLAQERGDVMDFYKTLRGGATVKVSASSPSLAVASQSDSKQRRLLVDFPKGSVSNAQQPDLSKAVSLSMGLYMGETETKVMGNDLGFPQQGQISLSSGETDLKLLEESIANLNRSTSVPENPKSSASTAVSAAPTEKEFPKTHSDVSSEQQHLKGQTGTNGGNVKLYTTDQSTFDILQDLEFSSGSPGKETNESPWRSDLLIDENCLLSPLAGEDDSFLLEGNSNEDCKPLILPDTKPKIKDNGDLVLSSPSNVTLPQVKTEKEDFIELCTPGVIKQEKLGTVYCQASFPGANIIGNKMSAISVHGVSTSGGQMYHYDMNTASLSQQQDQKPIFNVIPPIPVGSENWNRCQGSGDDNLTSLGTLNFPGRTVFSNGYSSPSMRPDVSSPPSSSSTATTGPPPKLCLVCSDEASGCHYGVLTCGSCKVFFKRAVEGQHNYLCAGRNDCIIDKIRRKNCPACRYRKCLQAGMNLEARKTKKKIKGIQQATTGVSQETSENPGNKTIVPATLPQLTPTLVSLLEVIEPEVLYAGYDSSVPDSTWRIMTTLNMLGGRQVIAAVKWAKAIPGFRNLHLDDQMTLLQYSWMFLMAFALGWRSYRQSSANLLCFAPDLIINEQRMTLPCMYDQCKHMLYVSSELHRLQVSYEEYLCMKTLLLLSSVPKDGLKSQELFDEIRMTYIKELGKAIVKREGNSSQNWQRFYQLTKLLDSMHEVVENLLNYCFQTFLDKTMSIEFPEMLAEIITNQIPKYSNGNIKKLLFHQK

Assay [18] is described as follows: qHTS assay for small molecule disruptors of the mitochondrial membrane potential (AID 720635). Also: potency is read from the fitted curve at half-maximal effect. Summed up: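 HepG2 cells (2,000/well) attached overnight at 37C, then took compound for 1 hr at 37C, 5% CO2. Mito-MPS dye was added for 30 min; fluorescence was read at 490/535 nm (monomers) and 540/590 nm (aggregates).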
The target of assay [19] is Glucocorticoid receptor (Homo sapiens) (UniProt P04150). Briefly: qHTS assay to identify small molecule antagonists of the glucocorticoid receptor (GR) signaling pathway (AID 720692; active = well fitted inhibition curve with a large enough effect in the signal ratio in the repeat runs, not every such curve was filed as active; inconclusive = weak or mixed curves, or effect the other way; inactive = no such curve, though single readings can be large or run the other way; the % refers to the signal ratio; also: potency is read from the fitted curve at half-maximal effect). The gist of the method:
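GR-bla HeLa cells (beta-lactamase reporter under glucocorticoid response element) were pre-plated 4 h at 37 C, treated with compounds plus 5 nM dexamethasone (final) for 18 h, then read by LiveBLAzer B/G FRET fluorescence after 2 h.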

Structures are written as SMILES. A number with no mark means an inactive call. The source made the active and inactive calls. Unless noted, calls follow the shape of the dose curve; as a rule, active = well fitted curve in the direction sought with a large enough effect in the repeat runs; inconclusive = weak or mixed curves; inactive = no such curve, though single readings can be large; an effect the other way counts as inactive or inconclusive.

Consider `CCOC(=O)OC(C)OC(=O)[C@@H]1N2C(=O)[C@@H](NC(=O)[C@H](N)c3ccccc3)[C@H]2SC1(C)C` (some centres not stated), for which the Potency entry in assay [1] and in [2] was “inactive” throughout. Besides, the fluorescence, % of fluorescein control in [3] is 0.0265% [at 18.6 µM]; in assay [12], 0.112% [at 18.6 µM]. In addition, in assay [4], the fluorescence, % of triamterene is 0.659% [at 18.6 µM]. Also, the fluorescence, % of fluorescent control in assay [5] is 0.375% [at 18.6 µM]; in assay [7], 0.602% [at 18.6 µM]; in [9] it was -0.265% [at 18.6 µM]; in assay [11], 0.443% [at 18.6 µM]; in assay [13], 0.278% [at 18.6 µM]. Further, the fluorescence, % of fluorescein in assay [6] is 0.0714% [at 18.6 µM]. The activity change in [8] is -0.0186% [at 18.6 µM]. In [10], the fluorescence, % of Rose Bengal was 0.701% [at 18.6 µM].
`O=C1Cc2ccccc2N1c1c(Cl)cccc1Cl`: the Potency entry in assay [14], in assay [1], in assay [4], in [7], in [11] and in [13] was “inactive” throughout. The molecule was classed as inactive in [15], in assay [3], in assay [5], in [6], in [8] and in assay [9]. Moreover, the molecule was called inactive in [10] and in [12].
As for `CC1(C)O[C@@H]2C[C@H]3[C@@H]4C[C@H](F)C5=CC(=O)C=C[C@]5(C)[C@H]4[C@@H](O)C[C@]3(C)[C@]2(C(=O)CO)O1`, the Potency entry in [16], in assay [1] and in assay [2] was “inactive” throughout. Further, the fluorescence, % of fluorescein control in assay [3] is -0.107% [at 18.6 µM]; in [12], -0.129% [at 18.6 µM]. For the same molecule, in assay [4], the fluorescence, % of triamterene was -0.229% [at 18.6 µM]. Further, the fluorescence, % of fluorescent control in [5] is -0.713% [at 18.6 µM]; in [7], -0.131% [at 18.6 µM]; in assay [9], -0.673% [at 18.6 µM]; in [11], -0.0967% [at 18.6 µM]; in assay [13], -0.0461% [at 18.6 µM]. Besides, the fluorescence, % of fluorescein in [6] is -0.126% [at 18.6 µM]. Besides, the fluorescence, % of Rose Bengal in [10] is -0.32% [at 18.6 µM]. The Potency in assay [17] was 1.29 µM [inconclusive] (active).
For `Cc1c(C)c2c(c(C)c1OC(=O)CCC(=O)OCCO)CC[C@@](C)(CCC[C@H](C)CCC[C@H](C)CCCC(C)C)O2`, the Potency is 21.1 µM (active) in assay [16], 23.7 µM (active) in assay [1] and 19 µM (active) in assay [19]. Further, the Potency result in assay [2], in [18], in assay [4], in assay [7], in assay [11] and in [13] was “inactive” throughout. In addition, the molecule was called inactive in [3], in assay [5], in assay [6], in assay [8], in assay [9] and in assay [10]. For the same molecule, the outcome in [12] was inactive.
`Cc1cc(O)ccc1O`: the Potency entry in assay [1], in assay [2], in assay [18], in assay [4], in assay [7] and in assay [11] was “inactive” each time. Further, in assay [13], the Potency entry was “inactive”. The result in assay [3], in assay [5], in [6], in [8], in assay [9] and in assay [10] was inactive. The molecule was called inactive in assay [12].
For `CN1C(=O)c2ccccc2C1=O`, the Potency entry in [16], in assay [2], in assay [4], in assay [7], in [11] and in [13] was “inactive” each time. Further, in [17], the Potency entry is “inactive”. Besides, the molecule was classed as inactive in assay [3], in assay [5], in assay [8], in assay [9], in assay [10] and in assay [12].
`Nc1nc2ccc([N+](=O)[O-])cc2s1`: the Potency result in assay [14], in [2], in assay [4], in [7], in assay [11] and in assay [13] was “inactive” each time. For the same molecule, the Potency in [18] is 4.33 µM (active). The outcome in assay [15], in [3], in assay [5], in assay [6], in [9] and in assay [10] was inactive. The outcome in assay [12] was inactive.
With `OC[C@H]1O[C@@H](n2cnc3c(=S)nc[nH]c32)[C@H](O)[C@@H]1O`, the Potency entry in assay [14], in assay [2], in assay [4], in assay [7], in assay [11] and in [13] was “inactive” in each case. The Potency result in assay [17] is “inactive”. For the same molecule, the Potency in assay [18] was 0.211 µM (active). Moreover, the outcome in [3], in [5], in [6], in [9], in [10] and in assay [12] was inactive.
On to `Nc1nnc(-c2ccc([N+](=O)[O-])o2)o1`, for which the Potency result in [16], in assay [1], in assay [2], in assay [4], in assay [7] and in assay [11] was “inactive” in each case. Moreover, the Potency entry in assay [13] and in assay [17] was “inactive” each time. The Potency in assay [18] was 61.1 µM (active). Also, the molecule was classed as inactive in assay [15], in [3], in assay [5], in assay [6], in assay [9] and in assay [10]. The molecule was called inactive in [12].
For `CCCCCCCCOc1ccc(C(=O)O)cc1`, the Potency entry in assay [14], in assay [2], in assay [7], in assay [11], in [13] and in assay [17] was “inactive” in each case. For the same molecule, the molecule was called inactive in [15], in [3], in assay [5], in assay [6], in assay [8] and in assay [9]. Also, the outcome in assay [10] and in assay [12] was inactive.
`C/C=C/C=C/C=O`: the Potency entry in assay [1], in [2], in assay [18], in [4], in assay [7] and in assay [11] was “inactive” in each case. Further, the Potency entry in assay [13] and in [17] was “inactive” throughout. Also, the call in assay [15], in assay [3], in [5], in [6], in assay [8] and in assay [9] was inactive. Besides, the result in assay [10] and in [12] was inactive.
Consider `Cc1ccccc1S`, for which the Potency entry in [16], in assay [2], in assay [18], in assay [7], in assay [11] and in [13] was “inactive” throughout. The result in assay [15], in assay [3], in assay [5], in assay [6], in [8] and in assay [9] was inactive. Besides, the molecule was called inactive in [10] and in assay [12].

The values are drawn from PubChem BioAssay (Tox21).
